Data taken from PubChem BioAssay (NCI).
About 83,000 compounds went through this panel and 20% of them were active in at least one assay; those are over-represented in the sample as a whole.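 The test compound was applied at a single concentration to cells in 96-well plates for 48 hours, and percent growth was recorded.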 Unmarked numbers belong to inactive results. Calls of active or inactive are those of the source. The calls were made as follows: active = growth percent below 10; inactive = the rest.

Tests used:
Assay in all cases: NCI-60 one-dose screen, 48 h (100 = growth as untreated, 0 = no growth, -100 = all killed)
Details in all cases: 10 µM unless noted
HCT-15 colon = tested on: HCT-15 colon
HT29 colon = tested on: HT29 colon
SNB-19 CNS = tested on: SNB-19 CNS
U251 CNS = tested on: U251 CNS
PC-3 prostate = tested on: PC-3 prostate
SK-MEL-5 melanoma = tested on: SK-MEL-5 melanoma
UACC-62 melanoma = tested on: UACC-62 melanoma
SK-MEL-28 melanoma = tested on: SK-MEL-28 melanoma
SK-MEL-2 melanoma = tested on: SK-MEL-2 melanoma
EKVX NSCLC = tested on: EKVX NSCLC
SN12C renal = tested on: SN12C renal
UO-31 renal = tested on: UO-31 renal
TK-10 renal = tested on: TK-10 renal
ACHN renal = tested on: ACHN renal
CAKI-1 renal = tested on: CAKI-1 renal
CCRF-CEM leukemia = tested on: CCRF-CEM leukemia
MOLT-4 leukemia = tested on: MOLT-4 leukemia
LOX IMVI melanoma = tested on: LOX IMVI melanoma
A498 renal = tested on: A498 renal

Structure (SMILES)	growth (HCT-15 colon)	growth (HT29 colon)	growth (SNB-19 CNS) [%]	growth (U251 CNS)	growth (PC-3 prostate)	growth (SK-MEL-5 melanoma)	growth (UACC-62 melanoma)	growth (SK-MEL-28 melanoma) [%]	growth (SK-MEL-2 melanoma)	growth (EKVX NSCLC) [%]	growth (SN12C renal) [%]	growth (UO-31 renal)	growth (TK-10 renal)	growth (ACHN renal) [%]	growth (CAKI-1 renal)	growth (CCRF-CEM leukemia)	growth (MOLT-4 leukemia)	growth (LOX IMVI melanoma)	growth (A498 renal)
Clc1ccc(N/N=c2/oc3ccccc3cc2-c2cc3ccccc3[nH]2)cc1	59.4%	69.2%	85.4	80.2%	63.9%	82.5%	73.9%	97.7	108%	70.2	70.9	49.7%	145%	49.7	58.4%	79.7%	69.6%	–	–
N#Cc1c(-c2cccs2)cc(-c2cnccn2)nc1SCC(=O)Nc1ccc(Br)cc1	82.9%	90.9%	69.4	83%	86.9%	91.1%	78.9%	89.7	106%	57.6	87.7	58.4%	83%	64.5	64.4%	83.4%	89.5%	53.3%	6.18% (active)
CC(=O)c1cc(C(=O)N2c3ccccc3Sc3ccccc32)n2ccc3ccccc3c12	29.2%	14.8%	49.1	37.8%	37.6%	37.3%	21.4%	62.7	-77.5% (active)	61.3	67.6	42.8%	–	42.5	39.8%	28%	49.1%	41.4%	12.9%
CCCC(=O)NC(c1cccnc1)c1cc(C(C)(C)C)c2cccnc2c1O (stereo unspecified)	35.4%	34%	31.6	18.6%	44.1%	-15.4% (active)	7.53% (active)	24.6	30.5%	21.7	29.5	13.6%	42.3%	12.1	16.2%	9.16% (active)	14.2%	20.3%	13.6%
O=C(Nc1cccc(Cl)c1)Nc1nc2ccc([N+](=O)[O-])cc2o1	13.7%	14.3%	19.7	6.13% (active)	5.64% (active)	-13% (active)	2.02% (active)	26	3.62% (active)	16.7	16.8	24%	8.49% (active)	23	15.8%	10.5%	9.15% (active)	–	–
O=C1CCCc2nc(Nc3ccc(S(=O)(=O)Nc4ccc([N+](=O)[O-])cc4)cc3)ncc21	103%	118%	96.2	103%	105%	104%	90.3%	106	111%	100	96.2	87.1%	105%	104	89.9%	99.8%	101%	97.1%	94.7%
CNc1ncc2cc(-c3ccc(-c4ncccc4F)cc3Cl)c(=O)n(CC3OCC(N)CO3)c2n1 (stereo unspecified)	87.5%	48.1%	69	51.8%	81.9%	82.6%	78.6%	92.9	93.5%	57.6	59.8	-12.3% (active)	13.1%	40.9	0.298% (active)	78.1%	57.8%	32.3%	6.43% (active)
C=C(C=O)[C@@H]1CC[C@]2(CO)CC[C@]3(C)[C@H](CC[C@@H]4[C@@]5(C)CCCNC(C)(C)[C@@H]5CC[C@]43C)[C@@H]12	-8.29% (active)	-3.52% (active)	79.7	29.8%	11.4%	78%	83.2%	47.1	99.5%	88.2	54.6	78.3%	125%	88.9	67.5%	2.49% (active)	28%	–	–
C/C(=N\O)[C@H]1C[C@]23CC[C@]4(C)[C@H](CC[C@@H]5[C@@]6(C)CC/C(=N/O)C(C)(C)[C@@H]6CC[C@]54C)[C@H]2[C@H](C)C1(C)OC3	105%	113%	97.7	110%	94.8%	100%	89.7%	110	110%	70.9	91.5	67%	73.7%	104	65.2%	101%	98.7%	98.2%	72%
COc1ccc(-c2nc3ccc(-c4nnc(SCC(=O)Nc5ccc(C(=O)/C=C/c6ccc(Cl)cc6)cc5)o4)cc3[nH]2)cc1	86.1%	104%	108	94.3%	94.9%	98.9%	94%	101	–	99.7	88.3	85.3%	120%	97.7	97.2%	96%	88.3%	-29.9% (active)	84.3%
O=S(=O)(NCCCNc1nccc(-c2[nH]c(-c3ccccc3)nc2-c2ccc(Cl)c(O)c2)n1)c1cccc2ccccc12	16.3%	38.6%	37.8	14.7%	26.2%	13.1%	17.4%	29.8	-4.81% (active)	46.2	24	20.2%	49.7%	19.6	39.5%	20%	18.7%	19.8%	71.9%
